# Assay results: PubChem BioAssay (EPA / NIEHS)
# Calls of active or inactive are those of the source. How the source made its calls: active means hit-call score of the fitted dose curve at least 0.9, where 1 is the maximum; inactive means score below 0.9.
# How the values were obtained:
# Details in all cases: mRNA level, 48 h; actives raise or lower the signal
# [1] = read-out: Intercellular Adhesion Molecule 1 (ICAM1), ICAM1 (gene 3383); assay: LTEA_HepaRG_ICAM1: Life Technologies and Expression Analysis (LTEA) Assay for Intercellular Adhesion Molecule 1 (ICAM1) using HepaRG (AID 2283507)
# Summary of the method: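 ICAM1 transcript levels measured by qRT-PCR, normalized to three housekeeping genes (ACTB, GAPDH, POLR2A), after 48 h chemical exposure of HepaRG cells. Duplicate eight-point half-log series from 100 uM in 0.5% DMSO; gain or loss fitted against vehicle.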
# [2] = read-out: Insulin-like growth factor-binding protein 1 (IGFBP1), IGFBP1 (gene 3484); assay: LTEA_HepaRG_IGFBP1: Life Technologies and Expression Analysis (LTEA) Assay for Insulin-like growth factor-binding protein 1 (IGFBP1) using HepaRG (AID 2283508)
# Summary of the method: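 Read-out is qRT-PCR transcript level normalized to three housekeeping genes, fitted in both directions against 0.5% DMSO. Differentiated HepaRG cells received eight half-log concentrations (top 100 uM) in duplicate for 48 h in serum-free induction medium.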
# [3] = read-out: Interleukin 6 (IL6), IL6 (gene 3569); assay: LTEA_HepaRG_IL6: Life Technologies and Expression Analysis (LTEA) Assay for Interleukin 6 (IL6) using HepaRG (AID 2283509)
# Summary of the method: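 HepaRG, ~100,000 cells/well, 48 h pre-culture; serum-free induction medium; cmpd 8-pt half-log from 100 uM, 0.5% DMSO, duplicate, 48 h. Lysis in RLT, TaqMan qRT-PCR; gain or loss vs DMSO.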
# [4] = read-out: Interleukin 6 Receptor (IL6R), IL6R (gene 3570); assay: LTEA_HepaRG_IL6R: Life Technologies and Expression Analysis (LTEA) Assay for Interleukin 6 Receptor (IL6R) using HepaRG (AID 2283510)
# Summary of the method: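 Differentiated HepaRG cells, plated 48 h, then exposed in duplicate for 48 h in serum-free induction medium to 8 half-log concentrations (top 100 uM, 0.5% DMSO). IL6R mRNA measured by TaqMan qRT-PCR, normalized to ACTB/GAPDH/POLR2A; bidirectional fit vs DMSO.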
# [5] = read-out: Potassium channel subfamily K member 1 (KCNK1), KCNK1 (gene 3775); assay: LTEA_HepaRG_KCNK1: Life Technologies and Expression Analysis (LTEA) Assay for Potassium channel subfamily K member 1 (KCNK1) using HepaRG (AID 2283511)
# Summary of the method: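 Gain or loss of KCNK1 mRNA is the read-out, quantified by qRT-PCR against three housekeeping genes after 48 h chemical treatment of human HepaRG liver cells. Concentrations ran from 100 uM downward in half-log steps, vehicle 0.5% DMSO.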
# [6] = read-out: Keratin 19 (KRT19), KRT19 (gene 3880); assay: LTEA_HepaRG_KRT19: Life Technologies and Expression Analysis (LTEA) Assay for Keratin 19 (KRT19) using HepaRG (AID 2283512)
# Summary of the method: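 KRT19 transcript measured by TaqMan qRT-PCR, referenced to three housekeeping genes, after HepaRG cells received test chemicals for 48 h. Eight half-log concentrations, top 100 uM, 0.5% DMSO vehicle; increases and decreases both fitted.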
# [7] = read-out: JUN Transcription Factor, JUN (gene 3725); assay: LTEA_HepaRG_JUN: Life Technologies and Expression Analysis (LTEA) Assay for JUN Transcription Factor using HepaRG (AID 2283513)
# Summary of the method: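 HepaRG cells, 48 h post-plating, exposed 48 h in serum-free induction medium to 8-point half-log series (top 100 uM, 0.5% DMSO), duplicate; mRNA by qRT-PCR (TaqMan, Fluidigm), normalized to ACTB/GAPDH/POLR2A; bidirectional fit vs DMSO.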
# [8] = read-out: Lipase C (LIPC), LIPC (gene 3990); assay: LTEA_HepaRG_LIPC: Life Technologies and Expression Analysis (LTEA) Assay for Lipase C (LIPC) using HepaRG (AID 2283514)
# Summary of the method: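 Read-out is LIPC transcript level by TaqMan qRT-PCR, normalized to three housekeeping genes, after 48 h chemical treatment of human HepaRG liver cells. Curves span eight concentrations topping at 100 uM; activity in either direction scored relative to 0.5% DMSO.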
# [9] = read-out: Lipoprotein lipase (LPL), LPL (gene 4023); assay: LTEA_HepaRG_LPL: Life Technologies and Expression Analysis (LTEA) Assay for Lipoprotein lipase (LPL) using HepaRG (AID 2283515)
# Summary of the method: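 Read-out is LPL transcript level by qRT-PCR, normalized to three housekeeping genes and fitted bidirectionally against the DMSO control. Human HepaRG cells received chemicals for 48 h at up to 100 uM.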
# [10] = read-out: MicroRNA 122 (MIR122), gene 406906; assay: LTEA_HepaRG_MIR122: Life Technologies and Expression Analysis (LTEA) Assay for MicroRNA 122 (MIR122) using HepaRG (AID 2283516); further: the transcript read is the microRNA miR-122
# Summary of the method: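 Differentiated human HepaRG cells in serum-free induction medium exposed 48 h to 8 half-log concentrations from 100 uM in 0.5% DMSO, duplicate. MIR122 quantified by Fluidigm TaqMan qRT-PCR, normalised to ACTB, GAPDH, POLR2A; fold change fitted bidirectionally versus DMSO.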
# [11] = read-out: matrix metalloproteinase-10 (MMP10), MMP10 (gene 4319); assay: LTEA_HepaRG_MMP10: Life Technologies and Expression Analysis (LTEA) Assay for matrix metalloproteinase-10 (MMP10) using HepaRG (AID 2283517)
# Summary of the method: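 Gain or loss of MMP10 mRNA is fitted relative to the 0.5% DMSO vehicle. The human hepatic line HepaRG receives a 48-hour serum-free exposure, in duplicate, with a maximum concentration of 100 uM.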
# [12] = read-out: MYC, MYC (gene 4609); assay: LTEA_HepaRG_MYC: Life Technologies and Expression Analysis (LTEA) Assay for MYC using HepaRG (AID 2283518)
# Summary of the method: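 MYC transcript changes, up or down relative to 0.5% DMSO, from TaqMan qRT-PCR normalized to three housekeeping genes. Human HepaRG cultures received chemicals for 48 h at eight half-log concentrations up to 100 uM, in duplicate.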
# [13] = read-out: matrix metalloproteinase-3 (MMP3), MMP3 (gene 4314); assay: LTEA_HepaRG_MMP3: Life Technologies and Expression Analysis (LTEA) Assay for matrix metalloproteinase-3 (MMP3) using HepaRG (AID 2283519)
# Summary of the method: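 HepaRG, human; 48 h dosing, 8 conc. (max 100 uM, half-log), duplicate, 0.5% DMSO. Readout: MMP3 transcript by Fluidigm TaqMan qRT-PCR, ACTB/GAPDH/POLR2A-normalised. Gain or loss fitted vs DMSO.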
# [14] = read-out: Paternally Expressed 10 (PEG10), PEG10 (gene 23089); assay: LTEA_HepaRG_PEG10: Life Technologies and Expression Analysis (LTEA) Assay for Paternally Expressed 10 (PEG10) using HepaRG (AID 2283520)
# Summary of the method: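 Differentiated HepaRG cells exposed 48 h in serum-free induction medium to eight half-log concentrations topping at 100 uM, 0.5% DMSO, in duplicate. PEG10 mRNA quantified by TaqMan qRT-PCR, normalized to ACTB, GAPDH and POLR2A; bidirectional fit versus DMSO.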
# [15] = read-out: Protein phosphatase 2A (PPP2R4), PTPA (gene 5524); assay: LTEA_HepaRG_PPP2R4: Life Technologies and Expression Analysis (LTEA) Assay for Protein phosphatase 2A (PPP2R4) using HepaRG (AID 2283522)
# Summary of the method: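 Differentiated human HepaRG cells in serum-free induction medium were exposed 48 h to 8 concentrations (top 100 µM, half-log steps, duplicate) in 0.5% DMSO. PPP2R4 mRNA was measured by TaqMan qRT-PCR, normalised to ACTB, GAPDH and POLR2A, and fitted bidirectionally versus DMSO.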
# [16] = read-out: Phosphatase and tensin (PTEN), PTEN (gene 5728); assay: LTEA_HepaRG_PTEN: Life Technologies and Expression Analysis (LTEA) Assay for Phosphatase and tensin (PTEN) using HepaRG (AID 2283523)
# Summary of the method: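 Read-out is PTEN transcript level by multiplexed TaqMan qRT-PCR after 48 h chemical treatment of human HepaRG cultures in serum-free induction medium. Concentrations spanned 100 uM downward in half-log steps, 0.5% DMSO throughout; activity fitted in both directions against vehicle.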
# [17] = read-out: solute carrier (SLC22A1), SLC22A1 (gene 6580); assay: LTEA_HepaRG_SLC22A1: Life Technologies and Expression Analysis (LTEA) Assay for solute carrier (SLC22A1) using HepaRG (AID 2283524)
# Summary of the method: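 HepaRG (human liver line), 48 h dosing in serum-free induction medium; 8 conc., half-log down from 100 uM, 0.5% DMSO vehicle, duplicates. Endpoint: SLC22A1 mRNA, qRT-PCR, housekeeping-normalized; gain/loss fit vs DMSO.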
# [18] = read-out: Pyruvate Dehydrogenase Kinase 4 (PDK4), PDK4 (gene 5166); assay: LTEA_HepaRG_PDK4: Life Technologies and Expression Analysis (LTEA) Assay for Pyruvate Dehydrogenase Kinase 4 (PDK4) using HepaRG (AID 2283525)
# Summary of the method: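 In this multiplexed human HepaRG expression assay, cells are treated 48 h with test chemicals across an eight-point range starting at 100 uM. PDK4 mRNA changes, normalized to ACTB/GAPDH/POLR2A, are fitted in both directions relative to vehicle.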
# [19] = read-out: NAD(P)H dehydrogenase [quinone] 1 (NQO1), NQO1 (gene 1728); assay: LTEA_HepaRG_NQO1: Life Technologies and Expression Analysis (LTEA) Assay for NAD(P)H dehydrogenase [quinone] 1 (NQO1) using HepaRG (AID 2283526)
# Summary of the method: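 Differentiated human HepaRG cells in serum-free induction medium, dosed in duplicate for 48 h at 8 half-log concentrations up to 100 uM in 0.5% DMSO. NQO1 mRNA by qRT-PCR normalized to ACTB, GAPDH, POLR2A; bidirectional fit versus DMSO baseline.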
SMILES,outcome [1],outcome [2],outcome [3],outcome [4],outcome [5],outcome [6],outcome [7],outcome [8],outcome [9],outcome [10],outcome [11],outcome [12],outcome [13],outcome [14],outcome [15],outcome [16],outcome [17],outcome [18],outcome [19],AC50 [18]
CCCN(CCC)C(=O)SCC,inactive,inactive,inactive,inactive,inactive,inactive,inactive,inactive,inactive,inactive,inactive,inactive,inactive,inactive,inactive,inactive,inactive,inactive,inactive,
C#CCOC(=O)[C@@H](C)Oc1ccc(Oc2ncc(Cl)cc2F)cc1,inactive,inactive,inactive,inactive,inactive,inactive,inactive,inactive,inactive,inactive,inactive,inactive,inactive,inactive,inactive,inactive,inactive,,inactive,50 µM (active)
COc1c(Cl)ccc(Cl)c1C(=O)O,inactive,inactive,inactive,inactive,inactive,inactive,inactive,inactive,inactive,inactive,inactive,inactive,inactive,inactive,inactive,inactive,inactive,,inactive,
